Screening data (PubChem BioAssay)
Shown are actives, neighbours in structure and some others; about 3.8% of the full set was active somewhere.
ATXN2 expr inh: Primary qHTS for Inhibitors of ATXN expression. Potency, µM (series often up to 57 µM), for the others: at the top dose activity change, negative = inhibition, usual class: inhibitors. HEK-293 ATXN2-luciferase reporter, luminescence, 24 h. 0.72% of 360,000 active. AID 1745845, 2022; also: % is scaled to controls: 0 for no effect and ±100 for the full control effect; nearly all actives have a fitted effect of over 55% in size
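qHTS (up to 57 uM final) was run with 24 h compound exposure of reporter cells at 37 °C. Each well was multiplexed: SteadyGlo luminescence measured ATXN2-luciferase expression after a fluorogenic Gly-Phe-AFC viability readout (25 uM final).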
HepG2 tox-1: qHTS for Inhibitors of TGF-b: Cytotox Counterscreen; HepG2 CAGA-GFP viability, ATP luminescence, 18 h; Potency, µM (doses to about 46.1 µM), without a hit: top-dose activity change, negative = cytotoxicity, actives largely listed as cytotoxic; 0.76% of 410,000 active; AID 588856, 2011
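HepG2 CAGA-GFP cells (1000/well, DMEM with 1% FBS) received compound, then TGF-beta at 500 pg/mL final, and were incubated 18 hours at 37 degrees C. Viability was read by CellTiter-Glo luminescence. Media-only wells were set as complete cell-killing and DMSO as no toxicity.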
Nrf2 inh: Nrf2 qHTS screen for inhibitors; 2.1% of 360,000 active; A549 ARE-Fluc reporter, luciferase luminescence, 18-24 h; AID 504444, 2011; Potency, µM (top dose mostly 46 µM), inactives show top-dose activity change, negative = inhibition, usual class: inhibitors; also: % is scaled to controls: 0 for no effect and ±100 for the full control effect; nearly all actives have a fitted effect of over 60% in size
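Reporter: ARE-Fluc in A549. Exposure: 18-24 h, 37 °C, 5% CO2, 5% FBS OPTI-MEM. Readouts: fluorescent cytotoxicity (CellTiter-Fluor), then luminescent Nrf2 signal after BugLite.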
TGFb SMAD3 inh: qHTS for Inhibitors of TGF-b. HepG2 CAGA-GFP TGF-b/SMAD3 reporter, GFP fluorescence, 18 h; TGF-beta stimulated, 500 pg/mL final. Potency, µM (doses to about 46.1 µM), for inactives: at the top dose activity, negative = inhibition, actives largely listed as inhibitors. 1.2% of 410,000 active. AID 588855, 2011; also: % is scaled to controls: 0 for no effect and ±100 for the full control effect; nearly all actives have a fitted effect of over 65% in size
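Inhibition of TGF-beta-driven CAGA-GFP reporter expression in HEPG2 cells is measured by cellular GFP fluorescence after 18 h stimulation with 500 pg/mL recombinant TGF-beta in 1% FBS medium at 37 degrees C.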
A549 viability: Nrf2 qHTS screen for inhibitors: counterscreen for cytotoxicity. A549 ARE-Fluc cells, CellTiter-Fluor viability, 18-24 h. 0.16% of 390,000 active. AID 504648, 2011. Potency, µM (titrated, usually from 46 µM), without a hit: at the highest dose activity change, negative = cytotoxicity, hits mostly inhibitors; also: % is scaled to controls: 0 for no effect and ±100 for the full control effect
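A549 ARE-Fluc cells in 5% FBS OPTI-MEM, 5000 cells/well, rested 2 h then exposed to compounds in concentration-response for 18-24 h at 37 °C. Viability by CellTiter-Fluor fluorescence (Ex 405/Em 525) after 30 min; luciferase luminescence (BugLite, 15 min, RT) read afterwards.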
ATXN viability: Viability Counterscreen for Primary qHTS for Inhibitors of ATXN expression | Potency, µM (doses to about 56.7 µM), usual class: cytotoxic | 0.49% of 400,000 active | AID 651635, 2014 | S2 cells (HEK-293 line with an ATXN2-luciferase reporter) viability, CellTiter-Fluor protease fluorescence, 24 h; also: nearly all actives have a fitted effect of over 40% in size
TGFb confirm: qHTS for Inhibitors of TGF-b: Confirmation of Cherry Picks. Potency, µM (titrated, usually from 46.1 µM), inactives show at the top dose activity, negative = inhibition, hits mostly inhibitors. shares compounds with TGFb SMAD3 inh. 63% of 1,600 active. HepG2 CAGA-GFP TGF-b reporter, GFP fluorescence, 18 h; cells stimulated with TGF-beta, 500 pg/mL. AID 720534, 2013; also: % is scaled to controls: 0 for no effect and ±100 for the full control effect; nearly all actives have a fitted effect of over 65% in size
HepG2 tox-2: qHTS for Inhibitors of TGF-b: Cytotox Counterscreen for Cherry Picks | shares compounds with TGFb SMAD3 inh | HepG2 CAGA-GFP viability, ATP luminescence, 18 h; cells stimulated with TGF-beta, 500 pg/mL | Potency, µM (series often up to 46.1 µM), for inactives: at the top dose activity, negative = cytotoxicity, most hits filed as inhibitors | 27% of 1,600 active | AID 720535, 2013; also: % is scaled to controls: 0 for no effect and ±100 for the full control effect; nearly all actives have a fitted effect of over 70% in size
TGFb CCL64 inh: qHTS for Inhibitors of TGF-b: CCL64 Cells Orthogonal Assay for Cherry Picks. shares compounds with TGFb SMAD3 inh. CCL64 CAGA-GFP reporter, TGF-b stimulated, GFP fluorescence, 18 h. Potency, µM (titrated, usually from 46.1 µM), without a hit: top-dose activity, negative = inhibition, most hits filed as inhibitors. 41% of 1,600 active. AID 720536, 2013; also: nearly all actives have a fitted effect of over 65% in size
TGFb COP inh: qHTS for Inhibitors of TGF-b: Hit Validation in HepG2 Cells using COP promoter; 3% of 1,600 active; Potency, µM (highest dose often 46.1 µM), without a hit: top-dose activity, negative = inhibition, most hits filed as inhibitors; HepG2 COP-GFP TGF-b reporter, GFP fluorescence, 18 h; cells stimulated by added recombinant TGF-beta; shares compounds with TGFb SMAD3 inh; also: nearly all actives have a fitted effect of over 70% in size
Starred values were filed as active, the others as inactive; i = inactive; u = inconclusive; x = no result given. Calls follow the shape of the dose curve; as a rule, active = well fitted curve in the direction sought with a large enough effect; inconclusive = small, poorly fitted or top-dose-only effect, or another doubt; inactive = no such curve, though single readings can be large; an effect the other way counts as inactive or inconclusive. Potency is read from the fitted curve at half-maximal effect.

SMILES | ATXN2 expr inh | HepG2 tox-1 | Nrf2 inh | TGFb SMAD3 inh | A549 viability | ATXN viability | TGFb confirm | HepG2 tox-2 | TGFb CCL64 inh | TGFb COP inh
O=C(Cc1ccccc1[N+](=O)[O-])OCC(=O)c1ccccc1Br | 1% | -14% | 7% | 3% | 1% | i | x | x | x | x
COc1ccc(C(=O)c2sc(Nc3ccccc3)c(C(=O)Nc3ccc(OC)c(OC)c3)c2N)cc1 | -11% | -27% | u | -24% | u | i | x | x | x | x
O=C(NC(c1ccccc1)c1ccc2ccccc2n1)C1CCN(CCOc2ccc(Cl)cc2)CC1 (stereo not given) | 28µM* | 11µM* | x | 7.1µM* | x | 28µM* | 6.5µM* | 5.2µM* | 3.7µM* | u
O=C(CCS(=O)(=O)c1ccccc1Cl)NCCC1=CCCCC1 | 26% | -2% | 20% | 13% | -11% | i | x | x | x | x
CCN(C[C@H]1N[C@@](C)(C(=O)OC)[C@H]2C(=O)N(Cc3ccccc3)C(=O)[C@@H]12)C(=O)c1ccc(C(C)(C)C)cc1 | -31% | -10% | -7% | -13% | 1% | u | x | x | x | x
CNC(=S)N1CCN(c2ccc(Cl)c(Cl)c2)CC1 | -35% | -23% | u | -16% | 2% | i | x | x | x | x
COC(=O)c1ccc(Cn2c(C)c(C(=O)NCc3ccc(Cl)c(Cl)c3)sc2=O)o1 | u | -6% | x | 13µM* | x | i | 23µM* | -20% | -6% | 0%
O=C(/C=C\c1ccccc1)Oc1cccc2cccnc12 | x | -1% | 11% | u | 20% | u | x | x | x | x
Cc1cc(N2CCN(c3ccccc3)CC2)n2cc(-c3ccccc3)nc2n1 | 22% | -36% | -24% | u | -3% | u | u | -8% | -27% | 25%
Cc1ccc(S(=O)(=O)N2CCCCC2)cc1NC(=O)c1ccncc1 | -4% | 4% | -18% | -27% | -1% | i | x | x | x | x
COc1ccc(CCNc2oc(COc3ccccc3)nc2C#N)cc1 | 4% | -44% | -5% | -2% | 15% | i | x | x | x | x
NC(=O)c1cccc(Nc2nc(C(N)CCc3ccccc3)cs2)n1 (stereo not given) | -9% | -38% | x | 5% | x | i | x | x | x | x
C[C@@H]1CCCCO[C@@H](CN(C)Cc2ccc(Cl)c(Cl)c2)[C@@H](C)CN([C@H](C)CO)C(=O)c2cc(NC(=O)CCC(F)(F)F)ccc2O1 | u | -25% | x | u | x | u | x | x | x | x
